Assay outcomes as filed in PubChem.
Yp Topo-I inh: Y. pestis Topo-I inhibition via cleavage products; Y. pestis Topo-I cleavage product accumulation, plate reader; activity, % at 10 µM; 0.064% of 360,000 active; AID 504884; in the data active means activity above about 50%, passing the limit was not always enough
Mtb UGM inh: blocks M. tuberculosis UGM enzyme; purified UGM, fluorescence polarization probe displacement; 0.06% of 320,000 active; inhibition, % at 10 µM; AID 504406; P9WIQ1; in the data active means inhibition above about 10%, passing the limit was not always enough
Rv3671c inh: Rv3671c (M. tuberculosis) protease inhibition; P9WHR9; inhibition, % at 5.96 µM; 0.048% of 320,000 active; AID 2606; in the data active means inhibition above about 38%;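 further: extracellular domain of Rv3671c used as enzyme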
Mtb BioA inh: BioA (M. tuberculosis) enzyme inhibition. 0.096% of 360,000 active. purified M. tuberculosis BioA enzyme, plate reader. inhibition, % at 9.99 µM; in the data active means inhibition above about 40%
FadD28 binding: M. tuberculosis FadD28 bisubstrate binding inhibition. AID 588549. inhibition, % at 12.5 µM. 0.22% of 360,000 active. FadD28 bisubstrate probe binding, fluorescence polarization; in the data active means inhibition above about 8.5%, passing the limit was not always enough
RecA splice inh: Mtb RecA intein splicing inhibition; cell-free RecA intein splicing, fluorescence; inhibition, % (test concentration not listed); P9WHJ3; 0.75% of 290,000 active; in the data active means inhibition above about 30%
Target sequence (P9WHJ3 whole entry, looked up, canonical isoform): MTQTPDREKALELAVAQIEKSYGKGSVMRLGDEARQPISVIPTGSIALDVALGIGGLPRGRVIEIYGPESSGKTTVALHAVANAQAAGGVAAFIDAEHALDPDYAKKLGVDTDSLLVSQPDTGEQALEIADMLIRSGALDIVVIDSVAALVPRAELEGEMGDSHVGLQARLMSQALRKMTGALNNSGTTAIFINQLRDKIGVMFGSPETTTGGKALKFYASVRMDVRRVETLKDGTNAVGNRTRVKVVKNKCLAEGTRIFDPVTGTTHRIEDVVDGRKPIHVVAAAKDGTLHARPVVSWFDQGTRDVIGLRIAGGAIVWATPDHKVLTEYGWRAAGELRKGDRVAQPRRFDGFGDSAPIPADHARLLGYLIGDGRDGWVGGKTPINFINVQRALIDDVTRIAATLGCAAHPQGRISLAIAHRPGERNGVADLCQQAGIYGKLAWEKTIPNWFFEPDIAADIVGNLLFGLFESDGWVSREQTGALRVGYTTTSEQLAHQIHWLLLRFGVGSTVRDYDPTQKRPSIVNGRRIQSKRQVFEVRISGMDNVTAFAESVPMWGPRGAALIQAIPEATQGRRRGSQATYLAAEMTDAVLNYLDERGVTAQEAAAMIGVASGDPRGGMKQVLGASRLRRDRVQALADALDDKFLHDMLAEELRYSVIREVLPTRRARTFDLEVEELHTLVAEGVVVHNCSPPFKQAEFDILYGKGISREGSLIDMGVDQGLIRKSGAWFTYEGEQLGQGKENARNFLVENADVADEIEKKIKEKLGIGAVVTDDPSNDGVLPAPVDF
Large screens that a line does not name were inactive; ! = a repeat was not active. The list is not random: actives were taken first. Their share in the collection is about 0.82%.

C[C@@H]1CN([C@@H](C)CO)C(=O)c2cc(C#C[C@@H](C)O)cnc2O[C@@H]1CN(C)C(=O)CN1CCOCC1	none (no result: Yp Topo-I inh, Mtb UGM inh, Rv3671c inh, FadD28 binding, RecA splice inh)
Cc1occc1C(=O)n1cnc2ccccc21	none (no result: Yp Topo-I inh, Mtb BioA inh, FadD28 binding)
CCCC1Nc2ccc(C(=O)O)cc2C2C=CCC12 (centres undefined)	FadD28 binding 30.5
Cc1cc(C)n2nc(SCC(=O)N/N=C/c3cccc(Br)c3)nc2n1	none (no result: Mtb BioA inh)
COc1ccc(-c2[nH]nc3c2C(c2ccsc2)C(C#N)=C(N)O3)cc1 (centres undefined)	RecA splice inh 71
Cc1cccc(S(=O)(=O)N2C[C@H](O)COC[C@@H]3O[C@@H](CC(=O)NCc4ccc5c(c4)OCO5)CC[C@H]32)c1	none (no result: Yp Topo-I inh, Mtb UGM inh, Rv3671c inh, FadD28 binding, RecA splice inh)
C[C@H](CO)N1C[C@H](C)[C@H](CN(C)Cc2ccc(C(=O)O)cc2)Oc2ccc(NC(=O)C3CCCCC3)cc2CC1=O	none (no result: Yp Topo-I inh, Mtb UGM inh, Rv3671c inh, FadD28 binding, RecA splice inh)
O=C1C2C3C=CC(C3)C2C(=O)N1CCN1CCN(S(=O)(=O)c2ccc3ccccc3c2)CC1 (centres undefined)	Mtb UGM inh 10
C[C@@H]1CCCCO[C@@H](CN(C)C(=O)c2ccncc2)[C@H](C)CN([C@H](C)CO)C(=O)c2cc(NC(=O)NC3CCCCC3)ccc2O1	none (no result: Yp Topo-I inh, Mtb UGM inh, Rv3671c inh, FadD28 binding, RecA splice inh)
CC(Nc1c[nH]c(=O)[nH]c1=O)c1ccccc1 (centres undefined)	RecA splice inh 61.2 (no result: Rv3671c inh)
Oc1ccccc1Oc1ncc(Br)c(N2CCOCC2)n1	none
O=C(O)CSc1cc(NS(=O)(=O)c2cccc([N+](=O)[O-])c2)c2ccccc2c1O	RecA splice inh 95.2 (no result: Mtb UGM inh, Rv3671c inh)
CCCCCCCCN1[C@@H](CC(=O)OC)c2cc(C(F)(F)F)ccc2S1(=O)=O	none
CC=Cc1ccc2n(c1=O)C[C@H]1[C@H](CO)[C@@H](C(=O)NCC3CCCCC3)N(C(C)=O)[C@@H]21 (mixture of isomers)	none (no result: Yp Topo-I inh, Mtb UGM inh, Rv3671c inh, FadD28 binding, RecA splice inh)
COc1cccc(/C=C(/C(=O)OCC(=O)NC2CCCC(C)C2C)c2ccccc2)c1 (centres undefined)	Yp Topo-I inh 60 (no result: Mtb BioA inh)
O=[N+]([O-])c1cccc2c([As](=O)(O)O)cccc12	RecA splice inh 35
CSc1ccccc1OCc1cc(C(=O)NCCCc2ccccc2)no1	Yp Topo-I inh 57.9
CC(=O)c1c(C)nc(-c2ccc(Cl)cc2)nc1N	none (no result: Mtb BioA inh)
C=CCNC(=O)/C(C#N)=C\c1cc(Cl)c(O)c(OCC)c1	none
CCOC(=O)N1CCN(S(=O)(=O)c2ccc(C(=O)NNc3nc4c(C)cc(C)cc4s3)cc2)CC1	FadD28 binding 15.0
CCCc1[nH]nc2c1C(c1ccncc1)C(C#N)=C(N)O2 (centres undefined)	RecA splice inh 32
CO[C@@H]1CN(C)C(=O)c2cc(NS(C)(=O)=O)ccc2OC[C@@H](C)N(CC2CCOCC2)C[C@H]1C	none (no result: Yp Topo-I inh, Mtb UGM inh, Rv3671c inh, FadD28 binding, RecA splice inh)
C=CCOc1ccc(C(c2c(C(=O)O)[nH]c3ccccc23)c2c(C(=O)O)[nH]c3ccccc23)cc1	FadD28 binding 40.2
CC(C)(C)c1csc(NC(=O)c2c(F)c(F)c(F)c(F)c2F)n1	RecA splice inh 31.2
CN(C)[C@@H]1C(=O)C(C(N)=O)=C(O)[C@@]2(O)C(=O)C3=C(O)c4c(O)cccc4[C@@](C)(O)C3[C@H](O)C12 (some centres undefined)	FadD28 binding 31!
CC(CCC(C)C(C)(C)C)[C@@H]1CC[C@H]2C3C[C@H](OS(O)(=S)=S)[C@H]4C[C@H](OS(O)(=S)=S)[C@@H](OS(O)(=S)=S)C[C@]4(C)[C@H]3CC[C@]12C (some centres undefined) (tested in a mixture with another compound)	FadD28 binding 65 (no result: RecA splice inh)
C[C@@H]1CN([C@@H](C)CO)C(=O)c2cc(NS(=O)(=O)c3cccs3)ccc2O[C@@H](C)CCCCO[C@H]1CN(C)Cc1ccc2c(c1)OCO2	none (no result: Yp Topo-I inh, Mtb UGM inh, Rv3671c inh, FadD28 binding, RecA splice inh)
CCOC(=O)Cn1c(S(=O)(=O)Cc2ccc(F)cc2)nc(-c2ccccc2)c1-c1ccccc1	Yp Topo-I inh 52.0
COc1cc(N2CCCC2)c(OC)cc1/C=C(/C#N)c1ccc(Br)cc1	Mtb UGM inh 54.8
C[C@@H]1CN([C@@H](C)CO)C(=O)c2cc(NS(=O)(=O)c3cn(C)cn3)ccc2O[C@@H]1CN(C)Cc1ccc(Cl)c(Cl)c1	none (no result: Yp Topo-I inh, Mtb UGM inh, Rv3671c inh, FadD28 binding, RecA splice inh)
CC1=CC(=NOC(=O)/C=C/c2ccccc2)C=C(C)C1=O	none
CCOC(=O)N1CCN(S(=O)(=O)c2ccc(C(=O)NNc3nc4ccc(Cl)cc4s3)cc2)CC1	FadD28 binding 11.7
COc1ccc(Cl)cc1C(=O)Nn1c(-c2cccs2)nc2ccccc2c1=O	FadD28 binding 12 (no result: Mtb BioA inh)
NC(=O)NCC#Cc1ccc2c(c1)[C@]1(C(=O)N2)[C@H](C(=O)O)[C@H]2C(=O)O[C@H](c3ccccc3)[C@H](c3ccccc3)N2[C@@H]1c1ccc(O)cc1	none (no result: Yp Topo-I inh, Mtb UGM inh, Rv3671c inh, FadD28 binding, RecA splice inh)
O=C(C[C@@H]1CC[C@@H]2[C@H](COC[C@H](O)CN2CCc2ccccc2)O1)N1CCC(Cc2ccccc2)CC1	none (no result: Yp Topo-I inh, Mtb UGM inh, Rv3671c inh, FadD28 binding, RecA splice inh)
CCCCCCCCN1[C@@H](CC(C)=O)c2cc(C(F)(F)F)ccc2S1(=O)=O	Yp Topo-I inh 66
CC(=O)N1[C@@H]2c3cccc(=O)n3C[C@@H]2[C@@H](CO)[C@@H]1C(=O)NCc1ccccc1F	none (no result: Yp Topo-I inh, Mtb UGM inh, Rv3671c inh, FadD28 binding, RecA splice inh)
C[C@H](CO)N1C[C@H](C)[C@H](CN(C)C(=O)c2cccc(F)c2)Oc2cc(-c3cccnc3)ccc2S1(=O)=O	none (no result: Yp Topo-I inh, Mtb UGM inh, Rv3671c inh, FadD28 binding, RecA splice inh)
Cc1noc(C)c1NC(=O)N(C)C[C@H]1Oc2ccc(NC(=O)NC3CCCCC3)cc2CC(=O)N([C@H](C)CO)C[C@@H]1C	none (no result: Yp Topo-I inh, Mtb UGM inh, Rv3671c inh, FadD28 binding, RecA splice inh)
CCOC(=O)N1CCC2(CC1)C(C#N)=C(N)Oc1c2c(C)nn1-c1cccc(Cl)c1	RecA splice inh 63
CC(C)C(=O)Nc1cccc(COc2ccc(CN(Cc3ccccc3)C(=O)OC(C)(C)C)cc2)c1	Yp Topo-I inh 53 (no result: Mtb UGM inh, Rv3671c inh, RecA splice inh)
COCCCNC(=O)c1ccc2c3c(onc13)-c1ccccc1C2=O	RecA splice inh 37
O=C(OCC(=O)c1c[nH]c2ccccc12)c1ccc([N+](=O)[O-])s1	none
Cc1cc2c(C(C)C)c(O)c(O)c(C=O)c2c(O)c1-c1c(C)cc2c(C(C)C)c(O)c(O)c(C=O)c2c1O	FadD28 binding 51.0 (no result: Mtb UGM inh, Rv3671c inh)
COc1ccc(S(=O)(=O)Nc2ccc3c(c2)C(=O)N([C@H](C)CO)C[C@H](C)[C@H](CN(C)C(=O)CCCN(C)C)OCCCC[C@H](C)O3)cc1	none (no result: Yp Topo-I inh, Mtb UGM inh, Rv3671c inh, FadD28 binding, RecA splice inh)
O=C(Nc1nccs1)c1ccc(-c2ccc([N+](=O)[O-])cc2)o1	Mtb UGM inh 20
Cc1ccc(C(=O)N/N=C/c2ccc(-c3ccccc3[N+](=O)[O-])o2)cn1	RecA splice inh 61 (no result: Mtb BioA inh)
Nc1ccc2[nH]ncc2c1	RecA splice inh 61
COc1ccc(C#Cc2cnc3c(c2)C(=O)N([C@@H](C)CO)C[C@@H](C)[C@H](CN(C)C(=O)CN(C)C)O3)cc1	none (no result: Yp Topo-I inh, Mtb UGM inh, Rv3671c inh, FadD28 binding, RecA splice inh)
CCOC(=O)N1CCN(S(=O)(=O)c2ccc(C(=O)N(CCN(C)C)c3nc4ccc(Cl)cc4s3)cc2)CC1	none
Clc1ccc(C2=C3CCCCn4c(-c5ccccc5)c[n+](c43)C2)cc1	RecA splice inh 33.5
CCOc1cc(/C=C(/C#N)C(=O)Nc2ccc(O)cc2)cc(Br)c1O	FadD28 binding inconclusive, RecA splice inh 60 (no result: Mtb BioA inh)
CO[C@@H]1CN(C)C(=O)c2ccc(NC(=O)NC(C)C)cc2OC[C@@H](C)N(C(=O)CN(C)C)C[C@H]1C	none (no result: Yp Topo-I inh, Mtb UGM inh, Rv3671c inh, FadD28 binding, RecA splice inh)
Cn1c(SCC(=O)NCc2ccccc2)ncc(C(=O)Nc2ccccc2)c1=O	none
CCOc1cc(/C=C2\CCCc3c2nc2ccccc2c3C(=O)O)ccc1OC	Mtb UGM inh 44.4
Cc1ccc(C(=O)n2cnc3ccccc32)cc1C	RecA splice inh 35.6
